Reference: ChEMBL document CHEMBL3988442, “University of Dundee, Small-Polar-MMV Screening Library” (2021)

Target: AMP-activated protein kinase, AMPK (Homo sapiens) (UniProt P54646+O43741+P54619+Q9UGJ0+Q9Y478+Q13131+Q9UGI9)
Assay: AMP-dependent Kinase enzyme assay. An in vitro enzyme assay that detects ADP turnover that is directly proportional to AMPK activity. This uses naive AMPK that is activated during the assay with MK-8722
Format: functional
Parameters: scale not given: direction of the effect not stated beside the values
Conditions: 30 µM

| Compound | Percent Effect [%] |
| --- | --- |
| Cc1cccc(OC2CCN(Cc3ncc[nH]3)CC2)c1 | -0.938 |
| Cc1cc(C)n(C2CN(CCC(N)=O)C2)n1 | -0.505 |
| Cn1ncc2c(NC3CCSC3)nc(-c3ccncc3)nc21 (centres undefined) | 9.02 |
| O=C(c1nc(N2CCCC2)ncc1Cl)N1CCN(Cc2ccsc2)CC1 | 7.12 |
| O=S(=O)(NCc1ccnc(-n2ccnc2)c1)c1cncc(F)c1 | -5.49 |
| Cn1ncnc1NCc1ccc(Br)cc1 | 6.33 |
| CCn1ncnc1C1CC(=O)NCc2nc(N3CCOCC3)sc21 (centres undefined) | -10.6 |
| Cn1nc(C(=O)NCCc2ccc(OC3CCCC3)cc2)ccc1=O | -4.35 |
| COc1ccc(C(=O)N2C[C@@H](O)[C@H](NCCc3ncccc3C)C2)cc1 | -1.16 |
| Cc1nc2cc(C3CCOCC3)nn2c(NCC2COCCO2)c1C (centres undefined) | 1.07 |
| Cc1csc(NC(=O)NCCCN2CCC(C(N)=O)CC2)n1 | 1.03 |
| O=C(c1nnn(-c2ccc(Cl)cc2)n1)N(CCO)Cc1ccccc1 | 3.07 |
| CSCC(C)(O)CNS(=O)(=O)c1ccc(Br)cc1 (centres undefined) | -4.9 |
| CC1CN(C)CCN1C(=O)c1cccn1Cc1ccncc1 (centres undefined) | 1.97 |
| CC(NC(=O)N1CCCN(CC(F)F)CC1)c1ccco1 (centres undefined) | -1.66 |
| Cc1cc(C(F)(F)F)nc(CNC(=O)CCn2cccn2)n1 | 12.2 |
| CCn1cc(S(=O)(=O)Nc2ccc3[nH]c(C4CCC4)nc3c2)cn1 | 2.5 |
| CCN(CC)C(CNC(=O)c1ccnc(N(C)C)c1)c1ccsc1 (centres undefined) | -4.85 |
| CN(Cc1nc2ccccc2n1C)C(=O)CCc1cscn1 | 3.49 |
